The record followed here is PubChem BioAssay.

Chain of Follistatin-related protein 3 (Homo sapiens) (O95633 whole entry, looked up): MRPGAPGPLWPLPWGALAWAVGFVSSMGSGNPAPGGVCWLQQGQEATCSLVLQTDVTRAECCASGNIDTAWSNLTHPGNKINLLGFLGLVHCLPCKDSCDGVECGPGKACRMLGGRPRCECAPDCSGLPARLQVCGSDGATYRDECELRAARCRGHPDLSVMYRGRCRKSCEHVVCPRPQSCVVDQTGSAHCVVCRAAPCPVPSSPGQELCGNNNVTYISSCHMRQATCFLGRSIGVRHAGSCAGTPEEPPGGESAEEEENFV

The first test concerns the target Follistatin-related protein 3 (Homo sapiens) (UniProt O95633). In words: compounds binding follistatin-related protein 3 – biochemical, small-molecule microarray, 635 nm fluorescence, primary screen (AID 1105).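 Also: score merges emission near 667 nm and signal to noise per printed spot across three slides.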 As to conditions: FSTL3 binding, higher = more signal.
`O=C1OCC=C[C@H]2OC34C=CCN(c5ccc6ccccc6c5)C(=O)[C@H]3N(CCCO)C(=O)[C@@H]4[C@@H]12` (stereo partly specified) yielded a composite z-score of -0.699. On the same count and under the same terms, as for `[N-]=[N+]=NCc1ccccc1C[C@]1(C(=O)O)N=C(c2ccc(OCCCO)cc2)O[C@H]1c1ccccc1CN=[N+]=[N-]`, the figure is 0.541; as for `COCCOC(=O)N1C(=O)[C@@]2(c3cc(C#CCC(C(=O)OC)C(=O)OC)ccc31)[C@H](c1ccccc1OCCO)N1[C@H](c3ccccc3)[C@H](c3ccccc3)OC(=O)[C@H]1[C@@H]2C(N)=O`, 1.13; as for `COCC1=C2[C@@H](CCc3ccccc3)OB(O)C[C@@H]2[C@@H]2C(=O)N(Cc3ccccc3)C(=O)[C@@H]2C1`, 0.191.

As to `CC(C)NC(=O)[C@@H]1c2ccccc2C(=O)N(Cc2ccccc2Cl)[C@H]1c1ccc(CO)cc1`, the composite z-score was -0.398.

For the compound `COc1cc2c(cc1OC)CN(C(=O)[C@@H]1[C@H]3C(=O)O[C@H](c4ccccc4)[C@H](c4ccccc4)N3[C@H](c3ccccc3OCCO)[C@@]13C(=O)Nc1ccc(C#CCNC(N)=O)cc13)CC2`, the composite z-score turned out to be 0.445.

Another test deals with Dickkopf-related protein 1 (Homo sapiens) (UniProt O94907). Briefly: small molecules binding DKK1 protein – biochemical, small-molecule microarray, 635 nm fluorescence scan, primary screen (AID 1106).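 Also: score merges emission near 667 nm with signal to noise over three replicate slides.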 The following applies: higher = more signal.
Chain of Dickkopf-related protein 1 (Homo sapiens) (O94907 whole entry, looked up): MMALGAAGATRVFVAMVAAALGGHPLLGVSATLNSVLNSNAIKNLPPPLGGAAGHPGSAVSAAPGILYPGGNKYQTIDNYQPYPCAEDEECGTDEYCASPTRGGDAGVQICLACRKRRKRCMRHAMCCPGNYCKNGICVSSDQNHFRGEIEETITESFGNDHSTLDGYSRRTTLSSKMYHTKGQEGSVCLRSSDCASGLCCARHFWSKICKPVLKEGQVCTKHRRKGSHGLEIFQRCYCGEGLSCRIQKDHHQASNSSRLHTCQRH
With `Cc1ccccc1C(O)C1C=CC2C(=O)N(C)C(=O)C2N1Nc1ccccc1` (stereo unspecified), the composite z-score came to 0.0139. Turning to `COc1cc(CO)ccc1OC(C)=O`, the composite z-score came to 0.668. Regarding `CC(=CC1CCCCC1)[C@@H](NC(=O)c1ccc(C(F)(F)F)cc1)c1ccc(-c2ccccc2)cc1`, the composite z-score was -0.0349. Same read-out and setting: for `COc1ccc([Si](C)(C)[C@H]2[C@H](CCn3cc([C@H](O)c4ccccc4)nn3)O[C@@]3(C(=O)N(Cc4cccc(N5CCC5=O)c4)c4ccccc43)[C@@H]2C)cc1` the value was -0.0723; for `CCCC[C@H]1OB(O)C[C@H]2C1=C(C)C[C@H]1C(=O)N(Cc3ccccc3)C(=O)[C@H]12`, 0.999; for `CC(C)NC(=O)[C@@H]1c2ccccc2C(=O)N(Cc2ccccc2)[C@H]1c1ccc(CO)cc1`, -1.05. On the same count and under the same terms, for `[N-]=[N+]=NCc1ccccc1C[C@]1(C(=O)NCC(O)CO)N=C(c2ccc(OCCCO)cc2)O[C@H]1c1ccccc1N=[N+]=[N-]` (stereo partly specified) the value was -0.894; for `C=CCC(OC(C)=O)[C@@H]1[C@@H](N(Cc2ccc(-c3ccccc3)cc2)C(=O)Cc2ccc(F)cc2)c2cc(OCCCO)ccc2N1C(=O)c1ccc2ccccc2n1` (stereo partly specified), -0.221; for `CO[C@H]1O[C@H](CO)[C@@H](OC(=O)Nc2ccc(Oc3ccccc3)cc2)[C@H](OC(=O)Nc2ccccc2)[C@H]1OC(=O)Nc1ccccc1`, 0.113. Still for that read-out and setting: as for `CC(C)C(O)C1C=CC2C(=O)N(c3ccccc3)C(=O)C2N1Nc1ccc(C#N)cc1` (stereo unspecified), the figure is -0.512. Turning to `CC(C)c1ccc(NN2C(C(O)c3c(F)cccc3Cl)C=CC3C(=O)N(c4ccccc4)C(=O)C32)cc1` (stereo unspecified), the composite z-score is -0.247. The same measure, in the same setting: for `O=C(NCc1ccccc1)[C@]1(CCS(=O)(=O)c2ccccc2)N=C(c2ccc(OCCCO)cc2)O[C@@H]1c1ccccc1` the value was 0.168; for `COc1ccc([Si](C)(C)[C@H]2[C@H](CCn3cc(CCO)nn3)O[C@@]3(C(=O)N(Cc4ccc(N5CCOC5=O)cc4)c4ccccc43)[C@@H]2C)cc1`, 0.141; for `COCCOC(=O)N1C(=O)[C@@]2(c3cc(C#CC4=CCCCC4)ccc31)[C@H](C(=O)N1CCc3cc(OC)c(OC)cc3C1)[C@H]1C(=O)O[C@H](c3ccccc3)[C@H](c3ccccc3)N1[C@@H]2c1ccccc1OCCO`, 0.406. With `Cc1ccccc1C(O)C1C=CC2C(=O)N(C)C(=O)C2N1N1CCCCC1` (stereo unspecified), the composite z-score was determined as 0.215. The same measure, in the same setting: for `CCCCC(O)C1C=CC2C(=O)N(C3CCCCC3)C(=O)C2N1Nc1ccc(OC)cc1` (stereo unspecified) the value was -0.517; for `O=C(CCN1CCOCC1)c1cccc(O)c1`, 1.8. Same read-out and setting: as for `C=C(COC)C(=O)CC[C@@H](OC(=O)c1cccnc1)c1ccc(CO)o1`, the figure is 0.611; as for `O=C1c2ccccc2[C@@]2(Cc3ccccc3N(Cc3ccccc3)C2=O)[C@H](c2ccc(CO)cc2)N1C1CCCCC1`, 0.662.

`Cc1ccc(S[C@]2(C(=O)NC3CC3)CC(=O)N(C3CCCCC3)[C@@H]2c2ccc(CO)cc2I)cc1`: the composite z-score was determined as 0.0553. Take `CCOC(=O)C[C@H]1[C@H](OC(=O)c2ccccc2-c2ccccc2)[C@@H](NC(=O)c2ccc3ccccc3c2)c2cc(OCCCO)ccc2N1C(=O)c1ccc2ccccc2n1`: the composite z-score is -0.0224. Turning to `C[C@H]1NC(=O)[C@H](Cc2ccccc2)NC(=O)[C@@]23C(=O)N[C@@H](Cc4ccccc4)C2[C@H](C)[C@@]2(C)O[C@H]2C3/C=C/C/C=C\CNC1=O` (stereo partly specified), the composite z-score turned out to be 0.461. In turn, `COC(=O)C(CC#Cc1ccc2c(c1)[C@]1(C(=O)N2)[C@H](C(=O)NC[C@H](O)c2ccccc2)[C@H]2C(=O)O[C@H](c3ccccc3)[C@H](c3ccccc3)N2[C@@H]1c1ccc(OCCO)cc1)C(=O)OC` yielded a composite z-score of 1.14. The same measure, in the same setting: as for `COC(=O)[C@]1(Cc2ccccc2N=[N+]=[N-])N=C(c2ccc(OCCCO)cc2)O[C@@H]1c1ccccc1N=[N+]=[N-]`, the figure is -0.0862.

`COCCOC(=O)N1C(=O)[C@@]2(c3cc(C#CCCO)ccc31)[C@H](C(=O)NC[C@H](O)c1ccccc1)[C@H]1C(=O)O[C@H](c3ccccc3)[C@H](c3ccccc3)N1[C@@H]2c1ccc(O)cc1`: the composite z-score amounted to 0.165. Take `C=CCC(OC(C)=O)[C@@H]1[C@@H](N(Cc2cccc3ccccc23)C(=O)c2cccc3ccccc23)c2cc(OCCCO)ccc2N1C(=O)c1ccc2ccccc2n1` (stereo partly specified): the composite z-score was -0.501. On the same count and under the same terms, for `O=C1C2C=CC(C(O)c3ccc(B(O)O)cc3)N(Nc3ccccc3)C2C(=O)N1c1ccccc1` (stereo unspecified) the value was -0.502; for `C=C[C@H](COC(C)=O)N(Cc1ccc(OC(C)=O)c(OC)c1)S(=O)(=O)c1ccc(Br)cc1`, 0.844. `CC(C)Cc1ccc(CN2CC[C@@H](NS(=O)(=O)c3ccccc3)C2)cc1` displayed a composite z-score of 0.292. Same read-out and setting: as for `O=C1OCC=C[C@H]2OC34C=CCN(c5ccc6ccccc6c5)C(=O)[C@H]3N(CCCO)C(=O)[C@@H]4[C@@H]12` (stereo partly specified), the figure is -1.06; as for `[N-]=[N+]=NCc1ccccc1C[C@]1(C(=O)O)N=C(c2ccc(OCCCO)cc2)O[C@H]1c1ccccc1CN=[N+]=[N-]`, -0.742; as for `COCCOC(=O)N1C(=O)[C@@]2(c3cc(C#CCC(C(=O)OC)C(=O)OC)ccc31)[C@H](c1ccccc1OCCO)N1[C@H](c3ccccc3)[C@H](c3ccccc3)OC(=O)[C@H]1[C@@H]2C(N)=O`, 0.451. Still for that read-out and setting: as for `COCC1=C2[C@@H](CCc3ccccc3)OB(O)C[C@@H]2[C@@H]2C(=O)N(Cc3ccccc3)C(=O)[C@@H]2C1`, the figure is 0.249; as for `CC(C)NC(=O)[C@@H]1c2ccccc2C(=O)N(Cc2ccccc2Cl)[C@H]1c1ccc(CO)cc1`, -0.645; as for `COc1cc2c(cc1OC)CN(C(=O)[C@@H]1[C@H]3C(=O)O[C@H](c4ccccc4)[C@H](c4ccccc4)N3[C@H](c3ccccc3OCCO)[C@@]13C(=O)Nc1ccc(C#CCNC(N)=O)cc13)CC2`, 0.208.
